High-throughput results from PubChem.
Hits are enriched below; roughly 11% of the tested compounds scored in any of these assays.
HCV inh: HCV inhibition. Huh7.5.1 HCVcc-Cre infection, luciferase reporter, 44 h. Potency, µM (top dose mostly 41.8 µM), hits mostly inhibitors. actives 3.4% (n = 340,000)
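Seed cells (1,000/well) for 4 h; treat with compound and infect with HCVcc-Cre, moi about 0.5. Incubate 44 h, then detect luciferase activity.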
Pf growth 96h: P. falciparum growth inhibition at 96 hour, primary screen for plastid delayed-death inhibitors | AID 504834 | actives 6.9% (n = 320,000) | Potency, µM (titrated, usually from 28.7 µM), most hits filed as inhibitors | P. falciparum luciferase reporter growth, 96 h
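Parasite growth measured via integrated firefly luciferase reporter in P. falciparum. Infected erythrocytes at 2% hematocrit, 0.05% parasitemia final were treated 96 hours at 37 C under 5% CO2, and luminescence was read.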
VACV mCherry inh: vaccinia inhibition (mCherry reporter) | Vaccinia virus mCherry reporter infection, fluorescence | Potency, µM (series often up to 36.5 µM), usual class: inhibitors | actives 0.63% (n = 310,000) | AID 720579; calls by dose curve; tested in A549 cells; note: nearly all actives have a fitted effect of over 35% in size
VACV Venus inh: vaccinia inhibition (Venus reporter) | Vaccinia virus Venus reporter expression, fluorescence | Potency, µM (series often up to 36.5 µM), usual class: inhibitors | actives 0.46% (n = 330,000); calls by dose curve; tested in A549 cells; note: nearly all actives have a fitted effect of over 30% in size
Pf growth 48h: inhibits P. falciparum growth in the first generation, 48 h; P. falciparum luciferase growth in erythrocytes, 48 h; Potency, µM (top dose mostly 28.7 µM), usual class: inhibitors; actives 5.9% (n = 310,000); AID 504832
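Here the parasites carry a stable luciferase gene and grow inside erythrocytes in Albumax-based RPMI medium with compound for one erythrocytic cycle. Activity is scored as loss of luminescent signal.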
NS1 function inh: inhibitors of influenza NS1 protein function; actives 0.4% (n = 270,000); Potency, µM (series often up to 46.1 µM); calls by dose curve; note: actives are rising curves; nearly all actives have a fitted effect of over 50% in size
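In this qHTS, NS1 from influenza A is expressed in budding yeast, where it slows growth. Cells are switched from glucose to 2% galactose medium (pH 6.0, -URA), treated with compound, and growth recovery is read at OD600.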
Hits are given with their value; n = inactive; u = inconclusive; x = no result given; [ ] = dose if it differs, or a comment. Unless noted, calls come from the whole dose curve; as a rule, active = well fitted inhibition curve with a large enough effect; inconclusive = small, poorly fitted or top-dose-only effect, or another doubt; inactive = no such curve, though single readings can be large or run the other way.

SMILES | HCV inh | Pf growth 96h | VACV mCherry inh | VACV Venus inh | Pf growth 48h | NS1 function inh
O=C(c1ccc2c(=O)n(-c3ccccc3)c(=O)[nH]c2c1)N1CCN(c2ccc(F)cc2)CC1 | u | n | x | x | n | n
N#Cc1cc2ccccc2nc1SCC(=O)Nc1ccccc1N1CCOCC1 | n | n | u | n | n | n
COc1ccc(OC)c(C(=O)c2coc3ccc(O)cc23)c1 | n | 10µM | x | x | n | n
COc1ccc(Cn2c(C)nc3c(c(=O)c4ccccc4n3C)c2=O)cc1 | n | u | n | n | u | n
NCCCC[C@@H](C(=O)NCCCCCCCCCCC(=O)N1CCNCC1)n1cc(CCCC(=O)O)nn1 | n | n | n | n | n | x
CCCCn1c(O)c(/C=N/NC(=O)c2ccncc2)c(=O)[nH]c1=O | n | n | n[7.34 µM] | n[7.34 µM] | n | n
Cc1ccc(NC(=O)O/N=C/c2ccc(F)cc2)cc1 | n | 5.9µM | x | x | n | n
COc1ccc(C2=NOC(Cn3nc(C(=O)NCc4ccco4)cc3-c3ccccc3)C2)cc1 (configuration not stated) | u | 10µM | n | n | 13µM | x
Cc1csc(=Nc2cccnc2)n1CC1CCCCC1 | n | u | n | n | u | n
O=C(NCc1ccc2c(c1)OCO2)C1CCN(c2ccc(S(=O)(=O)N3CCCC3)cc2)CC1 | u | n | n | n | 10µM | n
COc1ccc(Nc2nnc(SCC(=O)NC(=O)Nc3ccc4c(c3)OCCO4)s2)cc1 | 11.2µM | n | x | x | n | n
Nc1cc(=O)[nH]c(SCc2ccc(Cl)cc2Cl)n1 | 3.2µM | n | x | x | x | n
O=C(CNC(=O)C12CC3CC(CC(C3)C1)C2)N1CCN(S(=O)(=O)/C=C/c2ccccc2)CC1 | n | 9.3µM | n | n | u | n
CCOc1ccc(S(=O)(=O)Nc2cc(S(=O)(=O)N(CC)CC)ccc2N2CCCC2)cc1 | u | 1.31µM | n | n | 7.38µM | n
COc1ccc(OCc2nc3ccccc3[nH]2)cc1 | u | x | n | n | n | n
COC(=O)c1ccc2nc(-c3cccc(Cl)c3)c(Cc3ccccc3)n2c1 | x | x | n | n | x | x
O=C(Nc1nc2c(s1)CCCC2)c1ccc(Br)o1 | u | n | n | n | n | n
COC(=O)CN(C(=S)Nc1ccc(F)cc1)C1CC(=O)N(c2ccccc2)C1=O (configuration not stated) | n | n | n | n | 10µM | n
Cc1cc(NC(=O)c2ccc(Cl)c(Cl)c2)ccc1-c1cc2ccccc2oc1=O | x | x | n | n | x | x
C[C@H]1C[C@H]2[C@@H]3CCC4=CC(=O)C=C[C@]4(C)[C@@]3(F)[C@@H](O)C[C@]2(C)[C@@]1(O)C(=O)CO | n | u | n | n | n | x
COc1ccc(C(=O)NN=C2CCCC2)cc1 | n | 9.3µM | x | x | n | n
CN1CCN(CC#Cc2ccccc2)CC1CCO (configuration not stated) | n | 4.1µM | n | n | n | n
CCOc1ccc(CNC(=O)CCS(=O)(=O)Cc2cccc(Cl)c2)cc1OC | n | n | n | n | n | x
COc1ccc(C(C)(C)C)cc1NC(=O)c1cc(S(=O)(=O)N(C)C)ccc1N1CCCC1 | u | 9.28µM | n | n | 13.1µM | u
CCN(CC)S(=O)(=O)c1ccc(N2CCOCC2)c(NS(=O)(=O)c2ccc(Cl)s2)c1 | x | x | n | n | x | x
SMILES | HCV inh | Pf growth 96h | VACV mCherry inh | VACV Venus inh | Pf growth 48h | NS1 function inh
CCC1(C)Cc2ccccc2-c2nc(SCC(N)=O)[nH]c(=O)c21 (configuration not stated) | n | n | x | x | n[0.00184 µM] | n
CN(C)S(=O)(=O)c1cccc(NC(=O)CCNC(=O)Nc2ccccc2)c1 | n | x | x | x | x | x
Cc1ccnc2ccccc12 | x | x | n | n | x | x
O=S(=O)(CCc1nc2ccccc2[nH]1)c1ccc(Br)cc1 | n | 10.4µM | n | n | u | n
COc1ccccc1NC(=O)NCCCl | n | n | 10µM | 10µM | n | n
Cc1sc2ncnc(N3CCC(C(=O)Nc4cc(S(C)(=O)=O)ccc4Cl)CC3)c2c1C | u | u | n | n | 9.3µM | x
CC(C)CCN1CCN(Cc2ccc(C#CCCO)cc2)CC1CCO (configuration not stated) | n | 12µM | n | n | n | n
